According to PubChem BioAssay AID1159580 (chemical genetic matrix, 2015):
The whole screen tested about 5,500 compounds, of which about 2,000 (36%) were called active. Another 18% or so got no clear call; they are omitted. Rule as the data show it: active = normalized growth mostly below about 0.91 (no sharp cut-off); inconclusive = no clear call, values can overlap the other calls; inactive = mostly above about 0.92. The list shows a part of the results.

Assay: chemical genetic growth profiling, strain panel (AID 1159580);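 also: tested at 20 µM; growth read once vehicle control cultures reached saturation at 30 °C; 1 = growth at the plate median or of vehicle wells; lower values mean less growth of the strain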
Settings: S. cerevisiae deletion strains, growth OD

Measured: normalized growth

O=C(/C=C/c1ccc(O)c(O)c1)OCCc1ccccc1
inactive: locus YAL021C, strain ccr4, stronger effect = lower value 0.937 | locus YAL040C, strain CLN3, stronger effect = lower value 1.08 | locus YBR171W, strain sec66, stronger effect = lower value 0.911 | locus YDL005C, strain med2, stronger effect = lower value 0.964 | locus YDL040C, strain nat1, stronger effect = lower value 0.96 | locus YDR001C, strain nth1, stronger effect = lower value 0.933 | locus YDR159W, strain sac3, stronger effect = lower value 0.916 | locus YDR363W, strain ESC2, stronger effect = lower value 0.98 | locus YEL037C, strain rad23, stronger effect = lower value 0.938 | locus YFR010W, strain ubp6, stronger effect = lower value 0.906 | locus YGL167C, strain pmr1, stronger effect = lower value 0.941 | locus YGL240W, strain doc1, stronger effect = lower value 0.927 | locus YJL115W, strain asf1, stronger effect = lower value 0.989 | locus YJL154C, strain vps35, stronger effect = lower value 0.962 | locus YLR113W, strain HOG1, stronger effect = lower value 0.862 | locus YLR357W, strain rsc2, stronger effect = lower value 0.88 | locus YLR370C, strain arc18, stronger effect = lower value 0.944 | locus YLR384C, strain iki3, stronger effect = lower value 0.972 | locus YNL197C, strain WHI3, stronger effect = lower value 0.897 | locus YNL224C, strain SQS1, stronger effect = lower value 0.937 | locus YNL322C, strain KRE1 (second series), stronger effect = lower value 0.963 | locus YNR049C, strain mso1, stronger effect = lower value 0.944 | locus YOR080W, strain dia2, stronger effect = lower value 0.961 | locus YPL106C, strain sse1, stronger effect = lower value 0.882 | locus YPL241C, strain CIN2, stronger effect = lower value 0.964 | locus YPL256C, strain CLN2, stronger effect = lower value 0.854
active: locus YAL026C, strain drs2, stronger effect = lower value 0.671 | locus YAL030W, strain snc1, stronger effect = lower value 0.889 | locus YBL061C, strain skt5, stronger effect = lower value 0.767 | locus YBR009C, strain hhf1, stronger effect = lower value 0.781 | locus YBR023C, strain chs3, stronger effect = lower value 0.774 | locus YBR231C, strain swc5, stronger effect = lower value 0.587 | locus YBR279W, strain paf1, stronger effect = lower value 0.848 | locus YCL011C, strain gbp2, stronger effect = lower value 0.751 | locus YCL016C, strain dcc1, stronger effect = lower value 0.774 | locus YCL061C, strain MRC1, stronger effect = lower value 0.851 | locus YCL069W, strain vba3, stronger effect = lower value 0.913 | locus YCR088W, strain abp1, stronger effect = lower value 0.841 | locus YDR069C, strain doa4, stronger effect = lower value 0.804 | locus YDR137W, strain rgp1, stronger effect = lower value 0.589 | locus YDR195W, strain ref2 1.19 [resistant] | locus YDR297W, strain sur2, stronger effect = lower value 0.87 | locus YDR334W, strain swr1, stronger effect = lower value 0.641 | locus YDR335W, strain msn5, stronger effect = lower value 0.868 | locus YDR392W, strain spt3, stronger effect = lower value 0.116 | locus YEL003W, strain gim4, stronger effect = lower value 0.691 | locus YEL061C, strain CIN8 (second series), stronger effect = lower value 0.693 | locus YER002W, strain NOP16, stronger effect = lower value 0.896 | locus YER015W, strain faa2, stronger effect = lower value 0.775 | locus YER016W, strain bim1, stronger effect = lower value 0.868 | locus YER111C, strain swi4, stronger effect = lower value 0.808 | locus YER155C, strain BEM2 (second series), stronger effect = lower value 0.463 | locus YGL173C, strain kem1, stronger effect = lower value 0.796 | locus YGL227W, strain vid30, stronger effect = lower value 0.287 | locus YGL253W, strain hxk2, stronger effect = lower value 0.749 | locus YGR078C, strain PAC10, stronger effect = lower value 0.881 | locus YGR229C, strain SMI1, stronger effect = lower value 0.357 | locus YHR013C, strain ard1, stronger effect = lower value 0.683 | locus YHR027C, strain rpn1, stronger effect = lower value 0.857 | locus YHR030C, strain SLT2, stronger effect = lower value 0.837 | locus YHR079C, strain IRE1, stronger effect = lower value 0.803 | locus YHR142W, strain chs7, stronger effect = lower value 0.592 | locus YJL092W, strain hpr5, stronger effect = lower value 0.891 | locus YJL095W, strain BCK1 (second series), stronger effect = lower value 0.644 | locus YJL095W, strain BCK1, stronger effect = lower value 0.863 | locus YJL129C, strain trk1, stronger effect = lower value 0.522 | locus YJL164C, strain tpk1, stronger effect = lower value 0.766 | locus YJL166W, strain qcr8, stronger effect = lower value 0.807 | locus YJL187C, strain SWE1, stronger effect = lower value 0.851 | locus YJR066W, strain TOR1, stronger effect = lower value 0.742 | locus YJR075W, strain HOC1, stronger effect = lower value 0.858 | locus YKL160W, strain elf1, stronger effect = lower value 0.724 | locus YKR026C, strain gcn3, stronger effect = lower value 0.908 | locus YKR091W, strain srl3, stronger effect = lower value 0.928 | locus YLL001W, strain dnm1, stronger effect = lower value 0.832 | locus YLL026W, stronger effect = lower value 0.896 | locus YLL041C, strain sdh2, stronger effect = lower value 0.898 | locus YLR027C, strain aat2, stronger effect = lower value 0.774 | locus YLR221C, strain rsa3, stronger effect = lower value 0.69 | locus YLR258W, strain gsy2, stronger effect = lower value 0.844 | locus YLR262C, strain YPT6 (second series), stronger effect = lower value 0.493 | locus YLR320W, strain mms22, stronger effect = lower value 0.453 | locus YLR342W, strain FKS1, stronger effect = lower value 0.796 | locus YML120C, strain ndi1, stronger effect = lower value 0.686 | locus YMR058W, strain fet3, stronger effect = lower value 0.494 | locus YMR125W, strain sto1, stronger effect = lower value 0.615 | locus YMR129W, stronger effect = lower value 0.911 | locus YMR205C, strain PFK2, stronger effect = lower value 0.66 | locus YMR231W, strain pep5, stronger effect = lower value 0.759 | locus YNL071W, strain lat1, stronger effect = lower value 0.478 | locus YNL175C, strain NOP13, stronger effect = lower value 0.879 | locus YNL183C, strain NPR1, stronger effect = lower value 0.803 | locus YNL209W, strain ssb2, stronger effect = lower value 0.855 | locus YNL248C, strain rpa49, stronger effect = lower value 0.769 | locus YNL322C, strain KRE1, stronger effect = lower value 0.881 | locus YOR001W, strain rrp6, stronger effect = lower value 0.8 | locus YOR070C, strain gyp1, stronger effect = lower value 0.827 | locus YOR083W, strain WHI5 (second series), stronger effect = lower value 0.751 | locus YOR083W, strain WHI5, stronger effect = lower value 0.81 | locus YOR106W, strain vam3, stronger effect = lower value 0.573 | locus YOR231W, strain MKK1, stronger effect = lower value 0.857 | locus YOR265W, strain rbl2, stronger effect = lower value 0.881 | locus YOR270C, strain vph1, stronger effect = lower value 0.568 | locus YOR290C, strain snf2, stronger effect = lower value 0.748 | locus YPL051W, strain arl3, stronger effect = lower value 0.652 | locus YPL078C, strain atp4, stronger effect = lower value 0.855 | locus YPL240C, strain hsp82, stronger effect = lower value 0.845
